What all share (parameters): species or system human, MV4-11 + K-562 + COLO205 + SK-N-BE2 + OVCAR-8
The subject of one assay is COX5A. Particulars: read-out: apparent Kd; compound concentrations: 100 nM and 1000 nM (sheet 'Samples'), CATDS: 5.4646770087593201E-2; n = 1.
The test system of another assay is CSNK1D. To be noted: read-out: apparent Kd, compound concentrations: 100 nM and 1000 nM (sheet 'Samples'), n = 1.
The subject of another assay is CSNK1E. Particulars: read-out: apparent Kd; compound concentrations: 100 nM and 1000 nM (sheet 'Samples'), CATDS: 5.2875216757628997E-2; n = 1.
The test system of a further assay is DDR1. Particulars: read-out: apparent Kd, n = 1.
Another assay relates to DDR2. To be noted: read-out: apparent Kd, n = 1.
A further assay deals with DYRK1A. Particulars: read-out: apparent Kd; compound concentrations: 100 nM and 1000 nM (sheet 'Samples'), CATDS: 4.6782776774364397E-2; n = 1.
For the next assay, the system named is ILK. To be noted: read-out: apparent Kd; compound concentrations: 100 nM and 1000 nM (sheet 'Samples'), CATDS: 4.86206826406465E-2; n = 1.
A further assay deals with JAK2. To be noted: read-out: apparent Kd; compound concentrations: 100 nM and 1000 nM (sheet 'Samples'), CATDS: 0.29618992494589602; n = 1.
In a further assay the test system is MAPK10. To be noted: read-out: apparent Kd; compound concentrations: 100 nM and 1000 nM (sheet 'Samples'), CATDS: 6.7537775874855099E-2; n = 1.
The next assay relates to MAPK14. To be noted: read-out: apparent Kd, compound concentrations: 100 nM and 1000 nM (sheet 'Samples'), n = 1.
The subject of a further assay is MAPK8. Particulars: read-out: apparent Kd; compound concentrations: 100 nM and 1000 nM (sheet 'Samples'), CATDS: 5.7180888411163297E-2; n = 1.
In the next assay the test system is MAPK9. To be noted: read-out: apparent Kd; compound concentrations: 100 nM and 1000 nM (sheet 'Samples'), CATDS: 0.15745137005687401; n = 1.
Another assay has as its system MAPKAPK2. Particulars: read-out: apparent Kd; compound concentrations: 100 nM and 1000 nM (sheet 'Samples'), CATDS: 6.45632126081358E-2; n = 1.
Another assay has as its system NLK. To be noted: read-out: apparent Kd; compound concentrations: 100 nM and 1000 nM (sheet 'Samples'), CATDS: 6.2213467797214997E-2; n = 1.
For the next assay, the system named is RIPK2. Particulars: read-out: apparent Kd; compound concentrations: 100 nM and 1000 nM (sheet 'Samples'), CATDS: 7.3862527968221903E-2; n = 1.
The next assay has as its system CSNK2A1;CSNK2A3. Particulars: read-out: apparent Kd; compound concentrations: 100 nM and 1000 nM (sheet 'Samples'), CATDS: 0.47499416496698399; n = 1.
The next assay deals with CSNK2A2. Particulars: read-out: apparent Kd, compound concentrations: 100 nM and 1000 nM (sheet 'Samples'), n = 1.
The test system of the next assay is HCK. To be noted: read-out: apparent Kd; compound concentrations: 100 nM and 1000 nM (sheet 'Samples'), CATDS: 9.2745081986231104E-2; n = 1.
The subject of a further assay is IRAK3. Particulars: read-out: apparent Kd; compound concentrations: 100 nM and 1000 nM (sheet 'Samples'), CATDS: 7.7549132648748395E-2; n = 1.
The next assay concerns LYN. To be noted: read-out: apparent Kd; compound concentrations: 100 nM and 1000 nM (sheet 'Samples'), CATDS: 7.2911258996188402E-2; n = 1.
The subject of another assay is MAPK11. To be noted: read-out: apparent Kd; compound concentrations: 100 nM and 1000 nM (sheet 'Samples'), CATDS: 7.9880632684471306E-2; n = 1.
For another assay, the system named is PIP4K2C. To be noted: read-out: apparent Kd; compound concentrations: 100 nM and 1000 nM (sheet 'Samples'), CATDS: 6.71745626151799E-2; n = 1.
For a further assay, the system named is RET. To be noted: read-out: apparent Kd, n = 1.
The next assay deals with RIPK3. To be noted: read-out: apparent Kd; compound concentrations: 100 nM and 1000 nM (sheet 'Samples'), CATDS: 7.1422785641186204E-2; n = 1.
A further assay deals with TNK1. Particulars: read-out: apparent Kd; compound concentrations: 100 nM and 1000 nM (sheet 'Samples'), CATDS: 0.18276083287815401; n = 1.
The subject of another assay is TP53RK. To be noted: read-out: apparent Kd; compound concentrations: 100 nM and 1000 nM (sheet 'Samples'), CATDS: 6.3683372655405995E-2; n = 1.
For another assay, the system named is YES1. Particulars: read-out: apparent Kd; compound concentrations: 100 nM and 1000 nM (sheet 'Samples'), CATDS: 0.118526844217484; n = 1.
The next assay deals with DYNC1LI1. Particulars: read-out: apparent Kd; compound concentrations:100 nM and 1000 nM (sheet 'Samples'); n = 1.
In another assay the test system is FLT3. Particulars: read-out: apparent Kd; compound concentrations:100 nM and 1000 nM (sheet 'Samples'); n = 1.
The subject of a further assay is DAPK3. Particulars: read-out: apparent Kd; compound concentrations:100 nM and 1000 nM (sheet 'Samples'); n = 1.
Another assay concerns EGFR. Particulars: read-out: apparent Kd; compound concentrations:100 nM and 1000 nM (sheet 'Samples'); n = 1.
In a further assay the test system is HSP90B1. Particulars: read-out: apparent Kd; compound concentrations:100 nM and 1000 nM (sheet 'Samples'); n = 1.
The subject of another assay is IRAK1. To be noted: read-out: apparent Kd; compound concentrations:100 nM and 1000 nM (sheet 'Samples'); n = 1.
A further assay relates to PBK. To be noted: read-out: apparent Kd; compound concentrations: 100 nM and 1000 nM (sheet 'Samples'), CATDS: 0.53596365658376799; n = 1.
Setting [1] is: compound concentrations:100 nM and 1000 nM (sheet 'Samples').

Where two headings read alike, the source gives them in different places.

In the case of `Clc1ccc(-c2nn3ncccc3c2-c2ccnc(Nc3ccc4c(c3)OCCO4)n2)cc1` [GW829116X], the potency estimated from few doses in the assay on COX5A was 1390 nM; with CSNK1D (CATDS: 7.5632586412137201E-2), 637 nM; in the assay with CSNK1E, 1530 nM; in the assay with DDR1 (compound concentrations: 100 nM and 1000 nM (sheet 'Samples'), CATDS: 8.5854125332601505E-2) it was 495 nM; in the assay with DDR2 (compound concentrations: 100 nM and 1000 nM (sheet 'Samples'), CATDS: 5.1047862039129102E-2) it was 1710 nM; in the assay with DYRK1A, 2320 nM. Moreover, the potency estimated from few doses in the assay with ILK is 2010 nM; with JAK2 it was 72.6 nM; in the assay on MAPK10 it was 815 nM; with MAPK14 (CATDS: 7.0110586320851001E-2), 749 nM; in the assay with MAPK8, 1230 nM; with MAPK9, 177 nM. Also, the potency estimated from few doses in the assay on MAPKAPK2 is 904 nM; in the assay with NLK, 988 nM; with RIPK2 it was 670 nM.
Take `CC(=O)c1c(C)c2cnc(Nc3ccn(C)n3)nc2n(C2CCCC2)c1=O` [PFE-PKIS_44]: the potency estimated from few doses with CSNK2A1;CSNK2A3 was 2260 nM; with CSNK2A2 (CATDS: 0.52778498170906496), 1830 nM.
For the compound `COc1cc(Nc2nccc(-c3c(-c4cccc(NC(=O)c5c(F)cccc5F)c4)nn4ncccc34)n2)cc(OC)c1OC` [GSK327238A], the potency estimated from few doses in the assay on DDR1 (compound concentrations: 100 nM and 1000 nM (sheet 'Samples'), CATDS: 6.8880271318571995E-2) is 1830 nM; in the assay with HCK, 926 nM; in the assay with IRAK3, 1360 nM; in the assay on LYN, 1580 nM; with MAPK11 it was 1270 nM; in the assay on MAPK14 (CATDS: 7.1692025023195896E-2), 1650 nM. In addition, the potency estimated from few doses in the assay with PIP4K2C is 1960 nM; with RET (compound concentrations: 100 nM and 1000 nM (sheet 'Samples'), CATDS: 0.140384770008642) it was 450 nM; in the assay on RIPK3, 1660 nM; in the assay with TNK1, 305 nM; with TP53RK it was 2300 nM; with YES1, 592 nM.
On to `COc1cccc(-n2ncc3c(N/N=C/c4ccc(C)cc4)ncnc32)c1` [GW829877X], for which, in the assay on CSNK2A2 (CATDS: 1), the potency estimated from few doses is 1940 nM.
On to `COC(=O)Nc1nc2cc(Oc3ccc(NC(=O)Nc4cc(C(F)(F)F)ccc4F)cn3)ccc2[nH]1.COC(=O)Nc1nc2cc(Oc3ccc(NC(=O)Nc4cc(C(F)(F)F)ccc4F)cn3)ccc2[nH]1.Cl.Cl` [GW681170A], for which the potency estimated from few doses is 278 nM with DDR1 (setting [1]); 1460 nM in the assay on DDR2 (setting [1]); 1830 nM in the assay with DYNC1LI1; 1240 nM in the assay on FLT3; 461 nM with RET (setting [1]).
For `Cl.O=S1CCN(Cc2ccc(-c3ccc4ncnc(Nc5ccc(OCc6ccccc6)c(F)c5)c4c3)o2)CC1` [GW576924A], the potency estimated from few doses is 1760 nM in the assay with DAPK3, 28.8 nM with EGFR, 1100 nM with HSP90B1 and 1540 nM in the assay on IRAK1.
With `Cn1c(-c2ccncc2)c(-c2ccc(F)cc2)c2ncccc21` [RO1155240-000], the potency estimated from few doses was 2250 nM in the assay on CSNK1D (CATDS: 0.46855924192133103) and 1720 nM with PBK.

Source of the values: publication PMC11062922 (Nature Chemical Biology, 2023).
